Out of some 300,000 compounds screened, about 3,200 (1.1%) were called active. Shown is part of a subset that was picked to be rich in actives. Values without a mark were called inactive. Rule as the data show it: active = inhibition above about 75%; inconclusive = no clear call, values can overlap the other calls; inactive = below that; tested in HMLE shEcad cells.
Test: cancer stem cell viability inhibitors, primary screen, luminescence (AID 2717)
Settings: cancer stem cell-like cells viability, at 7.5 µM, hits give high values
`COc1ccc(/C=C/C(=O)OCC(=O)NC2CCCCCC2)cc1OC` showed an inhibition of -6.85%.
With `COc1cccc(-c2ccc3c(c2)S(=O)(=O)c2cccc(C(=O)O)c2C3=O)c1OC` the inhibition was 7.27%.
In the case of `COc1cc(-c2cc(C(=O)OCC(=O)Nc3ccc4c(c3)OCO4)c3ccccc3n2)cc(OC)c1OC`, the inhibition is reported as -14.5%.
Work on `C[C@H](CO)N1C[C@H](C)[C@H](CN(C)C(=O)Nc2ccc(C(F)(F)F)cc2)Oc2c(NC(=O)c3ccncc3)cccc2C1=O` yielded an inhibition of 6.77%.
For `COc1ccccc1C(=O)NCC(=O)OCC(=O)NNC(=O)c1ccc(Br)cc1`, the inhibition was -1.35%.
`CCC1CCCCN1C(=S)NC(=O)c1ccco1` (stereo not given) gave an inhibition of 7.21%.
In the case of `Oc1c(C=Nc2cccc3nsnc23)ccc2ccccc12`, the inhibition is reported as 87.2% (active).
With `CN1CCN(C2Cc3ccc(Cl)cc3Sc3ccc(F)cc32)CC1` (stereo not given) the inhibition was 101% (active).
In the case of `CCOC(=O)c1cnc(-n2nc(C)cc2C)nc1NNc1cc(C)nc(-c2ccccc2)n1`, the inhibition is reported as 101% (active).
In the case of `O=C(CC(O)(C(F)(F)F)C(F)(F)F)Nc1ccc(Cl)c(Cl)c1`, the inhibition is reported as 98.6% (active).
With `c1ccc(-c2cc(N3CCCCC3)c3ccccc3n2)cc1` the inhibition was 38.6%.
In the case of `CCCN1CCN(C(=O)CCCNC(=O)c2ccc(Cl)cc2)CC1`, the inhibition is reported as -11.6%.
In the case of `COc1ccc(Cl)cc1NC(=O)COC(=O)c1ccc(Br)o1`, the inhibition is reported as 0.173%.
For `NS(=O)(=O)c1ccc(NC(=O)COC(=O)c2c3c(nc4ccccc24)/C(=C\c2ccc4c(c2)OCO4)CCC3)cc1`, the inhibition was 93.4% (active).
For `CNC(=S)N/N=C/c1cn(Cc2ccc(C)cc2)c2ccccc12`, the inhibition was 109% (active).
`COc1ccc(S(=O)(=O)NC(C)C(=O)Nc2cccc([N+](=O)[O-])c2)cc1` (stereo not given) gave an inhibition of -2.67%.
In the case of `O=C(COC(=O)c1n[nH]c2ccccc12)Nc1ccccc1Br`, the inhibition is reported as -14%.
Compound `O=C(COc1ccccc1F)NNC(=O)c1cc(Br)ccc1Cl` has an inhibition of 7.13%.
`CC1CCCCC1NC(=O)Cn1cnc2c1c(=O)n(C)c(=O)n2C` (stereo not given) gave an inhibition of -15.5%.
In the case of `Cc1cc(C)n(-c2c(F)c(F)c(COC(=O)c3ccccc3)c(F)c2F)n1`, the inhibition is reported as 3.98%.
In the case of `CCCCCCc1ccc(O)cc1O`, the inhibition is reported as -10.2%.
Compound `O=C1CCC/C=C/C[C@@H](CC(=O)N(CCO)Cc2ccccc2)C(=O)NC[C@H](c2ccccc2)O1` has an inhibition of -5.63%.
Compound `O=C(COC(=O)c1ccc([N+](=O)[O-])o1)NC12CC3CC(CC(C3)C1)C2` has an inhibition of -15.4%.
With `CC(C)(C)c1ccc(C(=O)NCCn2c(N)c(C#N)c3nc4ccccc4nc32)cc1` the inhibition was 35.6%.
Work on `O=C(Nc1ncc([N+](=O)[O-])s1)C1COc2ccccc2O1` (stereo not given) yielded an inhibition of 54.2%.
For `CC(NS(=O)(=O)c1ccc(Br)cc1)C(=O)NCC1CCCO1` (stereo not given), the inhibition was -4.45%.
Compound `CCOc1ccccc1Nc1ccc2nonc2c1[N+](=O)[O-]` has an inhibition of -3.74%.
Compound `COc1ccc(-c2n[nH]c(C)c2-c2ccccc2OC)c(O)c1` has an inhibition of 2.11%.
With `COc1ccc(NC(=O)Nc2ccc3c(c2)C(=O)N([C@H](C)CO)C[C@H](C)[C@@H](CN(C)C(=O)Nc2ccc4c(c2)OCO4)O3)cc1` the inhibition was -11%.
With `CCOCc1c(C(=O)N2CCN(Cc3ccc(Br)s3)CC2)oc2ccccc12` the inhibition was -4.05%.
`COC(=O)C1=C(C)N(Cc2ccccc2)C(=NCCCOC(C)C)N[C@H]1c1ccccc1` showed an inhibition of 0.115%.
`COc1ccc(-n2cnnc2SCC(=O)Nc2cccc([N+](=O)[O-])c2)cc1` gave an inhibition of -0.247%.
Work on `O=C(OCC(=O)c1cccs1)C1=COCCO1` yielded an inhibition of -0.0949%.
Work on `O=S(=O)(Nc1ccc(OC(F)(F)F)cc1)c1cccc2nonc12` yielded an inhibition of -7.85%.
For `Cc1c(C(=O)N2CCCc3ccccc32)sc2nc(-c3ccccc3)cn12`, the inhibition was 36.7%.
For `CCN1CCN(CCNC(=O)c2ccc(/C=C3/Sc4ccccc4N(Cc4cccc(C)c4)C3=O)cc2)CC1`, the inhibition was 102% (active).
Compound `CCOC(=O)[C@H]1[C@H]2COc3ccc(Cl)cc3[C@@H]2N2C(=O)c3cc(C)ccc3NC(=O)[C@@]12C` has an inhibition of -10.6%.
For `CC[C@H]1CN2CCc3cc(OC)c(OC)cc3[C@@H]2C[C@@H]1C[C@H]1NCCc2cc(OC)c(OC)cc21`, the inhibition was 76.3% (active).
`O=C(COC(=O)/C=C/c1cccc(Cl)c1)NCc1cccs1` showed an inhibition of 2.73%.
Compound `CC(C)(C)OC(=O)N[C@H](C(=O)OC(C)(C)C)c1ccc(Br)cc1` has an inhibition of 0.862%.
`Cc1cccc(-n2ncc(C#N)c2-n2cccc2)c1` showed an inhibition of -10.4%.
Compound `O=C(COc1cccnc1[N+](=O)[O-])Nc1ccc(Cl)cc1F` has an inhibition of -1.01%.
In the case of `COc1cccc2sc(NNC(=O)c3nc4ccccc4s3)nc12`, the inhibition is reported as 103% (active).
With `Cc1nc2ccc(NC(=O)c3cccc(S(=O)(=O)N4CCOCC4)c3)cc2s1` the inhibition was -13.4%.
In the case of `COc1ccc(S(=O)(=O)N2CCN(c3cnccn3)CC2)cc1`, the inhibition is reported as 7%.
In the case of `Cc1ccc(C)c(S(=O)(=O)N2CCN(c3ncnc4sccc34)CC2)c1`, the inhibition is reported as 101% (active).
In the case of `O=C(Cc1cccc2ccccc12)NNC(=O)Nc1ccc(Cl)cc1`, the inhibition is reported as 8.44%.
In the case of `CC1CCCCC12NC(=O)N(CC(=O)OCc1c(F)cccc1Cl)C2=O` (stereo not given), the inhibition is reported as -8.77%.
In the case of `O=C(O)CSc1c2c(nc3cc(C(=O)Nc4cccc(C(F)(F)F)c4)ccc13)CCCC2`, the inhibition is reported as 14.3%.
With `O=C(COC(=O)c1cccnc1Cl)NC12CC3CC(CC(C3)C1)C2` the inhibition was -4.72%.
Compound `CCOC(=O)N/N=C/c1cn(Cc2ccccc2Cl)c2ccccc12` has an inhibition of 7.15%.
Compound `O=C1C=C(c2cc(C(F)(F)F)cc(C(F)(F)F)c2)C[C@@H](c2ccc3c(c2)OCO3)C1` has an inhibition of 34.8%.
In the case of `CC(=O)N(C1=C(Cl)C(=O)c2ccccc2C1=O)c1ccc(C(=O)O)cc1`, the inhibition is reported as 102% (active).
For `O=C(CSc1ncn[nH]1)N/N=C/c1ccc(F)cc1`, the inhibition was 8.65%.
`COc1cccc(OCC(=O)Nc2ccccc2C(N)=O)c1` gave an inhibition of -7.15%.

Reference: PubChem BioAssay AID2717 (Broad Institute, 2010)
